Values without a mark were called inactive. For some of these results: Potency and affinity values are given separately. The source made the active and inactive calls. Unless noted, no rule for the calls is given here.

In PubChem BioAssay one finds growth inhibition, inhibition and outcome data, which are given here for 20 compounds.

Experiment [1] is described as follows: antimalarial activity against Dd2 strain (AID 2302;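 active = growth inhibition above 50% at the single 2 µM test dose, taken to imply half-maximal potency below 2 µM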;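 also: 0% = DMSO untreated growth and 100% = chloroquine plus artemisinin killed control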). Particulars: P. falciparum Dd2 in RBCs, LDH growth readout, 72 h; at 2 µM; hits give high values.
Experiment [2] in a line: HepG2 cytotoxicity, primary screen, cytotoxicity control for P. falciparum antimalarial project, cell-based, ATP luminescence (AID 2303;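 active = inhibition above 50%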;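 also: 0% = DMSO wells and 100% = digitonin-killed cells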). As to conditions: HepG2 viability, 24-48 h, at 10 µM, hits give high values.
Experiment [3] deals with L-lactate dehydrogenase (Plasmodium falciparum (isolate CDC / Honduras)) (UniProt Q27743). Description: PfLDH activity inhibition – cell lysate, 3D7 strain, counter-screen for P. falciparum growth inhibition project (AID 2304).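 Also: 0% = vehicle and 100% = reference inhibitor.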 Particulars: P. falciparum 3D7 crude extract, LDH APAD/NBT absorbance; at 2 µM; hits give high values.
Experiment [4] can be described thus: inhibition of 3D7 malaria parasite growth – strain 3D7 (AID 2306).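 Also: 0% = DMSO wells and 100% = chloroquine plus artemisinin control wells.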 As to conditions: P. falciparum 3D7 erythrocytic growth, LDH absorbance, 72 h; at 2 µM; hits give high values.
The target of experiment [5] is Calcium-dependent protein kinase 1 (Plasmodium falciparum (isolate 3D7)) (UniProt P62344). Description: PfCDPK1 kinase inhibitors, biochemical, TCAMS library (AID 1159585; cut-off not given, nearly all actives have IC50 up to about 0.98 µM;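 also: inhibitors leave more ATP so luminescence rises with inhibition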). As to conditions: recombinant PfCDPK1, Kinase-Glo ATP depletion luminescence.
Experiment [6] concerns the target Plasmodium falciparum protein kinase 6 (PK6, PF3D7_1337100) (UniProt Q8IDW1). Description: PfPK6 kinase inhibitors, biochemical, TCAMS library (AID 1159586). Particulars: recombinant PfPK6, Kinase-Glo ATP depletion luminescence.
Experiment [7] has as its target Protein kinase 7 (PK7), Plasmodium falciparum 3D7 (PF3D7_0213400) (UniProt Q7YTF7). Kind of experiment: inhibition of Plasmodium PK7 catalytic activity – biochemical, TCAMS antimalarial set, Kinase-Glo luminescence (AID 1159587). As to conditions: recombinant PfPK7, Kinase-Glo ATP depletion luminescence.
In experiment [8] the target is Calcium-dependent protein kinase 4 (Plasmodium falciparum (isolate 3D7)) (UniProt Q8IBS5). Description: PfCDPK4 kinase inhibitors, biochemical, TCAMS library (AID 1159588; cut-off not given, nearly all actives have IC50 up to about 0.91 µM). Particulars: recombinant PfCDPK4, Kinase-Glo ATP depletion luminescence.
Calcium-dependent protein kinase 4 (Plasmodium falciparum (isolate 3D7)), sequence (Q8IBS5 whole entry, looked up): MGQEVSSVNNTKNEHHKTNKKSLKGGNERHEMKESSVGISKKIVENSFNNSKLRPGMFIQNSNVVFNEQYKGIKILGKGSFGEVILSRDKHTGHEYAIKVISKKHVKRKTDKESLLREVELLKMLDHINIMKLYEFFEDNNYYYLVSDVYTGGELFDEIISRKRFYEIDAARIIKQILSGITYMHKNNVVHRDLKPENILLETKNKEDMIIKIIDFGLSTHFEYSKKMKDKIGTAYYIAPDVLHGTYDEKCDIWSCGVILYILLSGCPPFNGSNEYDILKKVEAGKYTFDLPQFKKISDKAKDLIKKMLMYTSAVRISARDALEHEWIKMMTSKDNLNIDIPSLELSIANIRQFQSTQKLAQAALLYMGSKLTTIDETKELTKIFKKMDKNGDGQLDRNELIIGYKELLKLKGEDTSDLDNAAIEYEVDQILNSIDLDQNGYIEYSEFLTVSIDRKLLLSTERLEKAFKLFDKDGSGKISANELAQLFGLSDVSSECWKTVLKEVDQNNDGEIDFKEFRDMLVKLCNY

Plasmodium falciparum protein kinase 6 (PK6, PF3D7_1337100), sequence (Q8IDW1 1-305): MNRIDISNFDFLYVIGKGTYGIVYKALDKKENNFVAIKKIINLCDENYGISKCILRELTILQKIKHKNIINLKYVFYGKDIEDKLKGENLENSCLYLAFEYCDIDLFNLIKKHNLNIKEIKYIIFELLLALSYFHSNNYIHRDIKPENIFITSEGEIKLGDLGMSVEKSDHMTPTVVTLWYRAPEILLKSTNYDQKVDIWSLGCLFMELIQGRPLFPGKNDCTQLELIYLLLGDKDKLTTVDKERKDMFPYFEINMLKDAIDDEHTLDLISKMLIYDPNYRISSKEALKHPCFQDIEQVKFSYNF
Calcium-dependent protein kinase 1 (Plasmodium falciparum (isolate 3D7)), sequence (P62344 whole entry, looked up): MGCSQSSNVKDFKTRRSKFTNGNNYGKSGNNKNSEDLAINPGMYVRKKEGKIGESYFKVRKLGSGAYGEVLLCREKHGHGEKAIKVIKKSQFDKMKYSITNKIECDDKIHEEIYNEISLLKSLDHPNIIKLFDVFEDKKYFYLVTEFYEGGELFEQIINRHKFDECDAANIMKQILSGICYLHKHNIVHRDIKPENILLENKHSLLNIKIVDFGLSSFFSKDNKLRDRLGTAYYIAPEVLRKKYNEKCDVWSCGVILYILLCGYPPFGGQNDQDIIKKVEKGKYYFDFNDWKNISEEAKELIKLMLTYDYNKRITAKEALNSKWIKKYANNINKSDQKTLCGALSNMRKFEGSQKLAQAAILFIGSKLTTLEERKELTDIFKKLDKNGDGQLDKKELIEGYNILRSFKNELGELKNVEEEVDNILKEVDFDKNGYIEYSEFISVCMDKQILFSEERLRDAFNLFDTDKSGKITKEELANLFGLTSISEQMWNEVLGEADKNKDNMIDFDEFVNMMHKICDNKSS
Protein kinase 7 (PK7), Plasmodium falciparum 3D7 (PF3D7_0213400), sequence (Q7YTF7 1-343): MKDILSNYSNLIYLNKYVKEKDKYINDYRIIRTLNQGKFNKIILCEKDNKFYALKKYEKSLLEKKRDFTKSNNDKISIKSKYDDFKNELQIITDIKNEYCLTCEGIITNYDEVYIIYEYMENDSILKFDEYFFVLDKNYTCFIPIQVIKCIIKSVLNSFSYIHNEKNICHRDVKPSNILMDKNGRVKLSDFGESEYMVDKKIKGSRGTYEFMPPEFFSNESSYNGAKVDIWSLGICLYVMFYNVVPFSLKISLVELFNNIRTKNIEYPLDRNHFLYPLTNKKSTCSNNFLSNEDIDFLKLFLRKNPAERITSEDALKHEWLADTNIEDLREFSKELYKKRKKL
L-lactate dehydrogenase (Plasmodium falciparum (isolate CDC / Honduras)), sequence (Q27743 whole entry, looked up): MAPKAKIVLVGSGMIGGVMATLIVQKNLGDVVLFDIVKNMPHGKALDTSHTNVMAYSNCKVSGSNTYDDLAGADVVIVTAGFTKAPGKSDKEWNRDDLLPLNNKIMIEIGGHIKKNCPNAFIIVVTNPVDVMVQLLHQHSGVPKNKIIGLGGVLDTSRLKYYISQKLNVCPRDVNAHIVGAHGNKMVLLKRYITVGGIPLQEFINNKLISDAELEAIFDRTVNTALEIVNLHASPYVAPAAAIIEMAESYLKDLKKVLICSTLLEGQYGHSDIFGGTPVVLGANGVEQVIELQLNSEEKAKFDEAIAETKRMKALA

Consider `COc1cccc(CNC[C@@H](O)[C@H](Cc2ccccc2)NC(=O)c2cc3c4c(c2)c(C(C)C)cn4CCS(=O)(=O)N3C)c1`, for which the growth inhibition in experiment [1] and in experiment [4] was 98% (active) in each case. For the same compound, the inhibition in experiment [2] was 21%; in experiment [3] it was -6%. Further, the outcome in experiment [5], in experiment [6], in experiment [7] and in experiment [8] was inactive.

As for `O=C1Nc2cccc3c2C1(CCCCCN1CCC(c2c[nH]c4ccncc24)CC1)CCC3` (stereo not given), the results for the growth inhibition in experiment [1] and in experiment [4] were 3% and 95% (active), respectively. Further, the results for the inhibition in experiment [2] and in experiment [3] were 8% and 6%, respectively. In addition, the outcome in experiment [5], in experiment [6], in experiment [7] and in experiment [8] was inactive.

Consider `COc1ccc(OCC(O)CN(Cc2ccccc2OC)C(=O)Nc2ccc(Br)cc2)cc1` (stereo not given), for which the figures for the growth inhibition in experiment [1] and in experiment [4] were 2% and 97% (active), respectively. Also, the inhibition is 8% in experiment [2] and 0% in experiment [3]. Further, the result in experiment [5], in experiment [6], in experiment [7] and in experiment [8] was inactive.

Consider `Cc1cc(=O)c2cc(-c3ccc(OC(F)(F)F)cc3)ccc2[nH]1`, for which the growth inhibition was 95% (active) in experiment [1] and 96% (active) in experiment [4]. Further, the inhibition in experiment [2] was -3%; in experiment [3], 3%. Also, the outcome in experiment [5], in experiment [6], in experiment [7] and in experiment [8] was inactive.

In the case of `O=C(Nc1ccc(-c2ccccc2)cc1)Nc1cccc(OCCN2CCCC2)c1`, the growth inhibition in experiment [1] was 14%; in experiment [4], 94% (active). Besides, the inhibition in experiment [2] was 11%; in experiment [3], -2%. Also, the outcome in experiment [5], in experiment [6], in experiment [7] and in experiment [8] was inactive.

Regarding `COc1cc(NC(=O)/C=C/c2cccc3ccoc23)ccc1OCCN(C(C)C)C(C)C`, the growth inhibition was 5% in experiment [1] and 90% (active) in experiment [4]. Further, the inhibition is 22% in experiment [2] and 2% in experiment [3]. Besides, the result in experiment [5], in experiment [6], in experiment [7] and in experiment [8] was inactive.

For `O=c1cc(NCCCNCc2cc(C(F)(F)F)ccc2Cl)[nH]c2ccccc12`, the growth inhibition is 20% in experiment [1] and 90% (active) in experiment [4]. Besides, the inhibition in experiment [2] is 25%; in experiment [3], -2%. Moreover, the result in experiment [5], in experiment [6], in experiment [7] and in experiment [8] was inactive.

With `CCOc1ccccc1C(=O)N1CCc2cc3nccc(N4CCN5CCC[C@H]5C4)c3cc21`, the figures for the growth inhibition in experiment [1] and in experiment [4] were 58% (active) and 100% (active), respectively. The inhibition was 4% in experiment [2] and -8% in experiment [3]. In addition, the result in experiment [5], in experiment [6], in experiment [7] and in experiment [8] was inactive.

Regarding `CCCCc1cc(N2CCC(NC(C)=O)C2)nc(Nc2ccc(C)cc2)n1` (stereo not given), the growth inhibition is 1% in experiment [1] and 95% (active) in experiment [4]. The inhibition in experiment [2] was 2%; in experiment [3], -8%. For the same compound, the result in experiment [5], in experiment [6], in experiment [7] and in experiment [8] was inactive.

In the case of `COc1ccc2nccc([C@@H](O)CN3CCC(NCc4cc5ccccc5[nH]c4=O)CC3)c2c1`, the growth inhibition in experiment [1] was -3%; in experiment [4], 97% (active). Besides, the figures for the inhibition in experiment [2] and in experiment [3] were -6% and 3%, respectively. Besides, the outcome in experiment [5], in experiment [6], in experiment [7] and in experiment [8] was inactive.

Consider `Cc1cc(NN=Cc2cccc(Cl)c2)c2ccc(F)cc2n1`, for which the values for the growth inhibition in experiment [1] and in experiment [4] were 98% (active) and 101% (active), respectively. The inhibition in experiment [2] was -2%; in experiment [3], -4%. In addition, the result in experiment [5], in experiment [6], in experiment [7] and in experiment [8] was inactive.

For the compound `c1ccc(-c2nc(NC3CCCCC3)cc(C3CC3)n2)nc1`, the growth inhibition in experiment [1] is 76% (active); in experiment [4] it was 97% (active). Moreover, the inhibition in experiment [2] was 35%; in experiment [3], 2%. The outcome in experiment [5], in experiment [6], in experiment [7] and in experiment [8] was inactive.

Take `CN1CCN(c2cc(NC(=O)Nc3ccc(-c4ccncc4)c(Cl)c3)ccc2Br)CC1`: the growth inhibition in experiment [1] is 99% (active); in experiment [4], 101% (active). The inhibition in experiment [2] is 23%; in experiment [3], 2%. Further, the result in experiment [5], in experiment [6], in experiment [7] and in experiment [8] was inactive.

`CC(ON1C(N)=NC(N)=NC1(C)C)c1ccccc1` (stereo not given): the growth inhibition is 58% (active) in experiment [1] and 96% (active) in experiment [4]. The inhibition in experiment [2] is 65% (active); in experiment [3], 0%. Further, the result in experiment [5], in experiment [6], in experiment [7] and in experiment [8] was inactive.

`O=C(Nc1ccc2nc(-c3ccc4nc(NC(=O)C5CCCCC5)sc4c3)[nH]c2c1)C1CCCCC1`: the growth inhibition was 68% (active) in experiment [1] and 100% (active) in experiment [4]. Also, the results for the inhibition in experiment [2] and in experiment [3] were 84% (active) and -9%, respectively. Moreover, the outcome in experiment [5], in experiment [6], in experiment [7] and in experiment [8] was inactive.

In the case of `CC(C)c1ccc(CN2CCC(NC(=O)c3ccc(-c4cccc(Cl)c4)s3)CC2)cc1`, the growth inhibition in experiment [1] was 6%; in experiment [4], 82% (active). The inhibition was 50% (active) in experiment [2] and 3% in experiment [3]. For the same compound, the result in experiment [5], in experiment [6], in experiment [7] and in experiment [8] was inactive.

Turning to `O=C(Nc1nc2cc(S(=O)(=O)NCCCN3CCOCC3)ccc2n1CCCn1ccnc1)c1ccc(Cl)cc1`, the growth inhibition is -6% in experiment [1] and 95% (active) in experiment [4]. Also, the figures for the inhibition in experiment [2] and in experiment [3] were -27% and -1%, respectively. Also, the result in experiment [5], in experiment [6], in experiment [7] and in experiment [8] was inactive.

For `COc1ccccc1CCCN1C(=O)C(c2ccccc2)(c2ccccc2)N=C1N`, the growth inhibition in experiment [1] and in experiment [4] was 99% (active) each time. Also, the figures for the inhibition in experiment [2] and in experiment [3] were 49% and -3%, respectively. The result in experiment [5], in experiment [6], in experiment [7] and in experiment [8] was inactive.

As for `CC1(C)N=C(N)NC(Nc2ccc(Cl)cc2)=N1`, the growth inhibition in experiment [1] was -1%; in experiment [4], 97% (active). The inhibition in experiment [2] is 8%; in experiment [3], -2%. The result in experiment [5], in experiment [6], in experiment [7] and in experiment [8] was inactive.

`CCCCCN1CCN(Cc2cccc(NC(=O)c3ccc(Cl)c(Cl)c3)c2)CC1`: the growth inhibition in experiment [1] is 33%; in experiment [4], 90% (active). Further, the results for the inhibition in experiment [2] and in experiment [3] were 24% and 3%, respectively. The result in experiment [5], in experiment [6], in experiment [7] and in experiment [8] was inactive.
